Compound activity: PubChem BioAssay, National Center for Advancing Translational Sciences (NCATS)
TDP1 cell noCPT: qHTS for Inhibitors of human tyrosyl-DNA phosphodiesterase 1 (TDP1): qHTS in cells in absence of CPT. hit rate 15% among 420,000. AID 686978, 2013. Potency, µM (series often up to 46.2 µM), hits mostly inhibitors. DT40 Tdp1-/- hTDP1 cells, no CPT, ATP luminescence, 48 h; also: nearly all actives have a fitted effect of over 55% in size
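Cells were dispensed at 400 per well, compounds added by pin tool, plates incubated ≥48 hr at 37 °C, then CellTiter-Glo added for 30 min at room temperature before luminescence reading. Line: DT40 Tdp1-/- complemented with hTDP1; camptothecin omitted.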
GCN5L2 inh: qHTS Assay for Inhibitors of GCN5L2. GCN5L2 HAT assay, ThioGlo1 CoA-SH fluorescence. Potency, µM (series often up to 58.9 µM), actives largely listed as inhibitors. hit rate 0.21% among 390,000. AID 504327, 2011
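Free CoA generated was detected with ThioGlo1 (50uM) fluorescence at Ex340nm/Em540nm, read immediately and after 20 min at room temperature. Enzyme, 20 nM in HEPES pH 7.5 buffer, saw compounds 15 min before adding 75uM H3(1-25) peptide and 70uM acetyl-CoA.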
TDP1 inh: qHTS Assay for Inhibitors of Tyrosyl-DNA Phosphodiesterase (TDP1). Tyrosyl-DNA phosphodiesterase 1 (Homo sapiens), Q9NUW8. recombinant TDP1, AlphaScreen DNA substrate cleavage. Potency, µM (series often up to 130 µM), hits mostly inhibitors. hit rate 0.28% among 350,000. AID 485290, 2010; also: nearly all actives have a fitted effect of over 40% in size
Target sequence (Q9NUW8 whole entry, looked up): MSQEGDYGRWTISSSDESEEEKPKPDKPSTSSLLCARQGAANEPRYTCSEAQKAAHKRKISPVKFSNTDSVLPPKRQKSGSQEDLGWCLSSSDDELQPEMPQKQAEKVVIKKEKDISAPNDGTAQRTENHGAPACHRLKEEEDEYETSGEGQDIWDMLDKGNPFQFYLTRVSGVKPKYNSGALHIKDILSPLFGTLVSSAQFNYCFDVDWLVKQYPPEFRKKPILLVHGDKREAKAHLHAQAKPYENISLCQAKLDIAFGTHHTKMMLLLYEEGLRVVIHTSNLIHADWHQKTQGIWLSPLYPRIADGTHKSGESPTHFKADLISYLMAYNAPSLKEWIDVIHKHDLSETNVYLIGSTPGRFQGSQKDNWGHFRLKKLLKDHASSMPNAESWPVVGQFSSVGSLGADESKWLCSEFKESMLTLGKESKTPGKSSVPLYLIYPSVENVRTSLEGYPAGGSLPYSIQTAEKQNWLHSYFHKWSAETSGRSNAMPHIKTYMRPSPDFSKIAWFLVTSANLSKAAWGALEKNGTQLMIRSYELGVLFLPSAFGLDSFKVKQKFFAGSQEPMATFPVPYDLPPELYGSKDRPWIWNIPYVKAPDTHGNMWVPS
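E. coli-derived human Tdp1, 1 nM final. Cpd preinc 15 min RT; substrate 15 nM final, 5 min RT; AS bead mix 10 ug/ml final, 10 min RT. Signal loss = tyrosine-FITC cleavage. No-enzyme wells = max signal.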
PLK1 PBD block: qHTS for Inhibitors of PLK1-PDB (polo-like kinase 1 - polo-box domain): Primary Screen; Potency, µM, hits mostly inhibitors; AID 720504, 2013; Plk1 PBD binding of FITC phosphopeptide, fluorescence polarization; hit rate 2.8% among 360,000; Serine/threonine-protein kinase PLK1 (Homo sapiens), P53350; also: series mostly up to about 57 µM; nearly all actives have a fitted effect of over 65% in size
VDR inh: Inhibitors of the vitamin D receptor (VDR): qHTS. hit rate 0.93% among 400,000. VDR-SRC2-3 peptide fluorescence polarization, 2 h. AID 504847, 2011. Vitamin D3 receptor (Homo sapiens), P11473. Potency, µM, usual class: inhibitors
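Measured by FP: displacement of SRC2-3 coactivator peptide from VDR by library compounds, following a two-hour ambient incubation.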
TDP1 cell CPT: qHTS for Inhibitors of human tyrosyl-DNA phosphodiesterase 1 (TDP1): qHTS in cells in presence of CPT; chicken DT40 Tdp1-/-;hTDP1 cells + 20 nM CPT, ATP luminescence, 48 h; Potency, µM (titrated, usually from 46.2 µM), usual class: inhibitors; hit rate 12% among 420,000; AID 686979, 2013; also: nearly all actives have a fitted effect of over 55% in size
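Chicken DT40 Tdp1-/- cells stably complemented with human TDP1 were seeded at 400 cells/well in medium containing 20 nM camptothecin, exposed to pin-transferred compounds, and grown at 37 °C for at least 48 hr. Viability was read as ATP luminescence.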
VDR inh confirm: qHTS for Inhibitors of the vitamin D receptor (VDR): Hit Validation in Primary Screen; shares compounds with VDR inh; VDR-coactivator inhibition assay, qHTS confirmation; Potency, µM, usual class: inhibitors; hit rate 89% among 840; AID 602199, 2012
VDR FP: qHTS for Inhibitors of the vitamin D receptor (VDR): Hit Validation using a Fluorescein Assay; Potency, µM (titrated, usually from 57.1 µM), most hits filed as inhibitors; AID 602200, 2012; hit rate 48% among 840; VDR-coactivator binding, fluorescein fluorescence polarization; shares compounds with VDR inh
VDR bla reporter: qHTS for Inhibitors of the vitamin D receptor (VDR): Hit Validation using a Beta-Lactamase Assay; shares compounds with VDR inh; VDR beta-lactamase reporter cells, FRET ratio; cells co-treated with VDR agonist LG190178; Potency, µM (titrated, usually from 46.1 µM), hits mostly inhibitors; hit rate 23% among 840; AID 602202, 2012
VDR cytotox: qHTS for Inhibitors of the vitamin D receptor (VDR): Hit Validation using a Cytotoxicity Assay | hit rate 18% among 840 | cytotoxicity counter-screen, cell viability, qHTS | shares compounds with VDR inh | Potency, µM (top dose mostly 48.3 µM), hits mostly cytotoxic; also: nearly all actives have a fitted effect of over 75% in size
TbPYK confirm: qHTS of Trypanosoma Brucei Inhibitors: Confirmatory Assay for Cherry-picked Compounds; Potency, µM (doses to about 76.9 µM), hits mostly inhibitors; shares compounds with PLK1 PBD block; hit rate 67% among 890; recombinant TbPYK, Kinase-Glo ATP luminescence; also: nearly all actives have a fitted effect of over 70% in size
TbPYK orthogonal: qHTS of Trypanosoma Brucei Inhibitors: Orthogonal Assay for Cherry-picked Compounds. shares compounds with PLK1 PBD block. recombinant TbPYK, ADP-Glo luminescence, 60 min. Potency, µM (series often up to 76.9 µM), most hits filed as inhibitors. hit rate 62% among 890. AID 720584, 2013; also: nearly all actives have a fitted effect of over 75% in size
Numbers stand for hits; n = inactive; u = inconclusive; x = not tested or not shown. Only some compounds are listed: those with a hit (about 18% of all), similar ones and a draw of the others. Calls follow the shape of the dose curve; as a rule, active = well fitted curve in the direction sought with a large enough effect; inconclusive = small, poorly fitted or top-dose-only effect, or another doubt; inactive = no such curve, though single readings can be large; an effect the other way counts as inactive or inconclusive.

SMILES	TDP1 cell noCPT	GCN5L2 inh	TDP1 inh	PLK1 PBD block	VDR inh	TDP1 cell CPT	VDR inh confirm	VDR FP	VDR bla reporter	VDR cytotox	TbPYK confirm	TbPYK orthogonal
CCOC(=O)Cc1ccc(NC(=O)c2ccccc2Br)cc1	n	n	n	n	n	n	x	x	x	x	x	x
Cc1cc(C)c(C#N)c(SCc2ccccc2)n1	n	n	x	n	n	n	x	x	x	x	x	x
Cc1cccc(CN2C(=O)N/C(=C/c3cc(C)n(-c4ccccn4)c3C)C2=O)c1	u	n	n	n	n	u	x	x	x	x	x	x
Cc1cccc(C(=O)Oc2csc(=S)n2C(=O)c2cccc(C)c2)c1	n	n	n	4.7µM	u	n	8.9	2.8µM	n	n	1.3µM	2.5µM
CCc1ccc(N2CC(C(=O)Nc3ccccc3F)CC2=O)cc1 (stereo unspecified)	n	n	n	n	n	n	x	x	x	x	x	x
COCCN(CC(=O)NC1CCCCC1)C(=O)/C=C/C(=O)c1ccc(OC)cc1O	2.3µM	n	n	21µM	16µM	2.1µM	9.5	u	21µM	u	7.1µM	13µM
Cc1ccc(-c2cc(C(=O)O)c3cc(Br)ccc3n2)o1	n	u	x	12µM	32µM	n	27	u	n	n	11µM	14µM
Cc1c(C(=O)NCCC#N)sc(=O)n1Cc1ccccc1F	n	x	x	n	x	n	x	x	x	x	x	x
O=C(O)/C=C/C(=O)c1ccc2c(c1)NC(=O)CO2	n	n	n	u	22µM	n	9.5	u	n	n	16µM	16µM
O=C1C=C(c2ccccc2)C(=O)N1Nc1ccccc1	5.8µM	n	n	8.4µM	u	4.1µM	5.6	7.9µM	21µM	u	16µM	25µM
COc1cc2c(c(OC)c1OC)-c1c(cc3c(c1OC)OCO3)CC(C)C(C)C2 (stereo unspecified)	x	n	n	x	n	x	x	x	x	x	x	x
Cc1c(NC(=O)C(=O)/C=C(\O)c2ccc(Br)cc2)c(=O)n(-c2ccccc2)n1C	n	n	n	n	n	n	x	x	x	x	x	x
O=[N+]([O-])c1ccccc1-c1ccc(C(=S)N2CCCC2)o1	u	n	n	2.7µM	40µM	26µM	21	u	n	n	18µM	32µM
CCOC(=O)C1(CCc2ccccc2)CCN(Cc2cnc(N(C)C)s2)CC1	u	n	n	n	n	u	x	x	x	x	x	x
N#CC1(Nc2cccc(Cl)c2)CCCC1	n	x	x	n	n	n	x	x	x	x	x	x
CN(CC(=O)Nc1ccccc1C(F)(F)F)C(=O)c1cc(Cl)nc2ccccc12	n	n	n	n	n	n	x	x	x	x	x	x
CCC(=O)N(CC)C1=C(O)c2ccccc2C(=O)C1=O	8.2µM	n	n	24µM	79µM	4.6µM	u	u	u	u	n	25µM
O=C1N=c2ccccc2=C1c1c(O)n(-c2cccc(F)c2)[nH]c1=O	u	n	n	5.3µM	71µM	21µM	6	u	n	n	3.5µM	7.9µM
CC1(C)CC(=O)C2=C(C1)OC1=C(C(=O)CC(C)(C)C1)C2c1ccc(O)cc1O	4µM	n	n	3.5µM	8.9µM	2µM	6.7	u	16µM	u	28µM	u
Cc1cccc2cc3c(nc12)SC(=NCC1CCCO1)N(Cc1ccco1)C3 (stereo unspecified)	23µM	n	n	24µM	u	u	14	6.3µM	21µM	u	u	32µM
Cc1ccc2ccccc2[n+]1CCCS(=O)(=O)[O-]	n	n	n	n	n	n	x	x	x	x	x	x
CCCOC1CCCN(C(=O)c2cc(COc3ccc(F)c(F)c3)on2)C1 (stereo unspecified)	n	n	n	n	n	u	x	x	x	x	x	x
O=S1(=O)C=C(Sc2nnc(-c3ccccc3)o2)c2ccccc21	0.58µM	n	n	1.9µM	u	0.52µM	2.2	1.6µM	u	12µM	20µM	22µM
COc1ccc(C(=O)/C=C/c2ccccc2F)c(OC(=O)c2ccc([N+](=O)[O-])cc2)c1	13µM	n	n	n	u	23µM	u	6.3µM	u	n	x	x
O=C(CN1CCC(C(=O)c2cccc(Cl)c2)CC1)Nc1ccc(C(=O)O)cc1	n	n	n	n	n	n	x	x	x	x	x	x
CC1(C)CC(=O)C2=C(C1)Nc1[nH]c(=S)[nH]c(=O)c1C2c1ccccc1 (stereo unspecified)	u	n	n	u	n	n	x	x	x	x	x	x
CCN1CCN(C(=S)c2ccc(Cl)cc2)CC1	n	n	n	2.1µM	35µM	n	9.5	u	n	n	0.25µM	1.6µM
COc1ccc(C(=O)/C=C/C(=O)N(CC(=O)NC2CCCCC2)Cc2cccs2)c(O)c1	3.3µM	n	n	6.7µM	45µM	1.6µM	15	u	7.3µM	15µM	4.5µM	14µM
CC1(C)CC(=O)C(C(C2=C(O)CC(C)(C)CC2=O)c2ccc(Br)s2)C(=O)C1 (stereo unspecified)	7.3µM	n	n	1.9µM	10µM	13µM	4.2	2.8µM	n	u	14µM	28µM
